Experimental data: the supplement of paper PMC10849652
Targets with a hit are over-represented here; the source holds about 7,900 in all. About 0.6% of all pairs of compound and target were hits.

Compound: CCCc1cc(C)[nH]c(=O)c1CNC(=O)c1cc(-c2ccnc(N3CCN(C)CC3)c2)cc2c1cnn2C(C)C
Assay: log2 fold change, soluble protein after heating vs DMSO (PISA); higher = thermal stabilisation; K562 cells, 10 uM, 30 min; active = over 0.2 and 3.5 SD of the protein, either way, in both replicates (recomputed)
Procedure, shortened: (§1)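 K562 cells (2×10^6 cells/mL) were treated with 10 μM compound for 30 min, and aliquots were heated for 3 min over 48°C-58°C. Pooled aliquots were extracted in PBS with 0.5% NP-40 at 4°C, and the supernatant after 21,000xg for 90 min was measured by TMTpro 16plex LC-MS/MS with channel sums equalised. Reported thermal stability, relative to control samples and from duplicates, is a log2 fold change.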

Chain of UniProt P49815 (P49815 whole entry, looked up): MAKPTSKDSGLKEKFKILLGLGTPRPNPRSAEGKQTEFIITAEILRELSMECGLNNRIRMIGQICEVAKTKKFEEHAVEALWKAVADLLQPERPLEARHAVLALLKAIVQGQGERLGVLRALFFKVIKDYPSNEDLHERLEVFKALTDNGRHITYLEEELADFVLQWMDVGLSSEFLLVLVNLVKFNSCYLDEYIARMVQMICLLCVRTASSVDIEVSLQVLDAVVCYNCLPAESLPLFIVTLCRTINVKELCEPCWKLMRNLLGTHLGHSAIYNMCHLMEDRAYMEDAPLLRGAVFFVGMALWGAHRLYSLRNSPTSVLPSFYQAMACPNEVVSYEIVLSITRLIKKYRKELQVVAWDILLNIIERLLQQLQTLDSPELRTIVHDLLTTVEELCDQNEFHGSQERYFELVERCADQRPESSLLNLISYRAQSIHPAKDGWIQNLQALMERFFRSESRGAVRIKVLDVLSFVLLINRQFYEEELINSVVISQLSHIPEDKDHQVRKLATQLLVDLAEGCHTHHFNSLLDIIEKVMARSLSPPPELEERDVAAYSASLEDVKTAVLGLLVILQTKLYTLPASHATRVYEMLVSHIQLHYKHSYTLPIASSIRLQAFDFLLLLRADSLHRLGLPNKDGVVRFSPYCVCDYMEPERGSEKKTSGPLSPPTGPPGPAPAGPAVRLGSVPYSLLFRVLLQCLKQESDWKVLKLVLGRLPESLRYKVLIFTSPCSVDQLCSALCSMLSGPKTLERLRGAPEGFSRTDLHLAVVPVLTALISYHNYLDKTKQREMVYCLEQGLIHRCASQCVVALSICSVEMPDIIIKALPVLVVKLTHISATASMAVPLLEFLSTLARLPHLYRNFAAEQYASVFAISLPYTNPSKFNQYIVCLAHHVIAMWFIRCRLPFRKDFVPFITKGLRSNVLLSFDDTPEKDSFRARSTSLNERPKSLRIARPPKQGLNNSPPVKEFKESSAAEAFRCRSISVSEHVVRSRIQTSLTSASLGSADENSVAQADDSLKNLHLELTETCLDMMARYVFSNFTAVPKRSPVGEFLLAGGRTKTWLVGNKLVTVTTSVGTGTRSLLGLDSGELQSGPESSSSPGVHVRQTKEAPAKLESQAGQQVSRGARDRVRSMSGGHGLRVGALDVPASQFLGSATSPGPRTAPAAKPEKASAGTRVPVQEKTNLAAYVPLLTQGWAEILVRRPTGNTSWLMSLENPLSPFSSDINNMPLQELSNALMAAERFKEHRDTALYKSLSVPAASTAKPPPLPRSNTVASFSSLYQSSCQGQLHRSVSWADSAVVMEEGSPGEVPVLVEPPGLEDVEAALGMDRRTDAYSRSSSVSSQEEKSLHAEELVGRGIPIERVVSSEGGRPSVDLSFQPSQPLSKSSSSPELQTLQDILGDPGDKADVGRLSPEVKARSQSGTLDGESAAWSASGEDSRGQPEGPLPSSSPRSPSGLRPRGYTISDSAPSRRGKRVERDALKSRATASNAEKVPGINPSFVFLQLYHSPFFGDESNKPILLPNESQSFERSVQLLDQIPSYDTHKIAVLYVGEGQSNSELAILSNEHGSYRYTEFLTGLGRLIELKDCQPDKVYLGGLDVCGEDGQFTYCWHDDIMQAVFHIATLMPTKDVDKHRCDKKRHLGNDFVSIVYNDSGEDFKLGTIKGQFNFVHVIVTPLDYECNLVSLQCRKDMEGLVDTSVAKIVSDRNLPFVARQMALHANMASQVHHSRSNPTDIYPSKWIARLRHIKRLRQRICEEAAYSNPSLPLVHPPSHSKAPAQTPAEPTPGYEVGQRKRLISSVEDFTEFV
Chain of UniProt A6NIH7 (A6NIH7 whole entry, looked up): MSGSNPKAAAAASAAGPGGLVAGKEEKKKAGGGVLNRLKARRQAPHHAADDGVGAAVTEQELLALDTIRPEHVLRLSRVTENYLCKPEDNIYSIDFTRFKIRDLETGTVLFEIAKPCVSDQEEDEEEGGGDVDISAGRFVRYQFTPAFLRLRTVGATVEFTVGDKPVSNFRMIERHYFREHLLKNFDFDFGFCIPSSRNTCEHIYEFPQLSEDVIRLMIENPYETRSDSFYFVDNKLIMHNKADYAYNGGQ
Chain of UniProt Q5VIR6 (Q5VIR6 whole entry, looked up): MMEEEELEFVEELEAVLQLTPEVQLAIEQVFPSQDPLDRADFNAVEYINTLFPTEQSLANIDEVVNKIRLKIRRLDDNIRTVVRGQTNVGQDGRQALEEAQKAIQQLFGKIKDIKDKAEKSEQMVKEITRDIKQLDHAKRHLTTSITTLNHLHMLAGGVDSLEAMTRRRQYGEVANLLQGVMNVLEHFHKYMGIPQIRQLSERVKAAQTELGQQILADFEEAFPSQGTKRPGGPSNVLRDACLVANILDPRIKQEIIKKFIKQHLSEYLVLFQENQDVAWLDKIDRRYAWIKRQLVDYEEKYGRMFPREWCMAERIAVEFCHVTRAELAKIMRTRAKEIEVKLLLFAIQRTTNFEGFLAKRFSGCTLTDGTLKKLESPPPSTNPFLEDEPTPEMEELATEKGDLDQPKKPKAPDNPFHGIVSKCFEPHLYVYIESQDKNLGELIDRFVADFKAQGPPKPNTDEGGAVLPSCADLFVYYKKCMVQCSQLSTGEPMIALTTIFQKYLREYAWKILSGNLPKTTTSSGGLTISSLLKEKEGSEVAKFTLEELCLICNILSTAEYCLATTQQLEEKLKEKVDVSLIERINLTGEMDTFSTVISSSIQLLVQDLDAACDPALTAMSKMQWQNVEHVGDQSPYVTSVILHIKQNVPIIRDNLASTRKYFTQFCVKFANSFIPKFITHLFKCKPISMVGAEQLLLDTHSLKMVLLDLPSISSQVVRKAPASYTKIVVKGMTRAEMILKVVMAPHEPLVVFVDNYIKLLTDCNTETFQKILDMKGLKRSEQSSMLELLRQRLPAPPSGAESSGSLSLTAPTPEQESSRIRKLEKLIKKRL
Chain of UniProt Q9BQB6 (Q9BQB6 whole entry, looked up): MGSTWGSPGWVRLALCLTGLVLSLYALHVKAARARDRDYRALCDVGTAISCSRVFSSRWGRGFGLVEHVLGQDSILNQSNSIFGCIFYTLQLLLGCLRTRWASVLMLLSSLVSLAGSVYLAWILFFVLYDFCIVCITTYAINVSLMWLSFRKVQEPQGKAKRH
Chain of UniProt P21796 (P21796 whole entry, looked up): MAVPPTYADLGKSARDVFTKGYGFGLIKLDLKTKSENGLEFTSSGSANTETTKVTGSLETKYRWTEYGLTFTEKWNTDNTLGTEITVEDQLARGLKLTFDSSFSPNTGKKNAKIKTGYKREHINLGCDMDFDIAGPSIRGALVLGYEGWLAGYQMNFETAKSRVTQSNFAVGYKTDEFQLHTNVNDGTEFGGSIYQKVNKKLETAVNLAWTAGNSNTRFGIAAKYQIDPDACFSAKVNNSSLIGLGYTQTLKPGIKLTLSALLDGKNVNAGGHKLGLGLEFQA
Chain of UniProt Q9Y5Z9 (Q9Y5Z9 whole entry, looked up): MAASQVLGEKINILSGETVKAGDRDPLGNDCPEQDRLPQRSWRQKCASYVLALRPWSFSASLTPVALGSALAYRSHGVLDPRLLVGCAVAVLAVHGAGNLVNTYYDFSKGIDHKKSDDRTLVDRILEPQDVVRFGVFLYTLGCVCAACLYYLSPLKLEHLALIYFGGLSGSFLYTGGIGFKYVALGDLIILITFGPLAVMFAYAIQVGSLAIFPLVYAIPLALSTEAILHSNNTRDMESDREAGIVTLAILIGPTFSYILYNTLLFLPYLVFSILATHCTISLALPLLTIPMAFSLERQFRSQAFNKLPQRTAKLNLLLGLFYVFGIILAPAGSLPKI
Chain of UniProt Q96FX7 (Q96FX7 whole entry, looked up): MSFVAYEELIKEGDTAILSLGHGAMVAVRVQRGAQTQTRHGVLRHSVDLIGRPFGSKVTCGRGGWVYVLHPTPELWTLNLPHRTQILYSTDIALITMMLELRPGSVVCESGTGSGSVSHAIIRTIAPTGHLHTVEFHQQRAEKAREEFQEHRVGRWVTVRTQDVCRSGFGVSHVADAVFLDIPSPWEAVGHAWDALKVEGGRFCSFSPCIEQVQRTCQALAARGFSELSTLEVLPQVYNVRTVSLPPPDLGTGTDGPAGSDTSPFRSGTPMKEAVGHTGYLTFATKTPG
Chain of UniProt P68366 (P68366 whole entry, looked up): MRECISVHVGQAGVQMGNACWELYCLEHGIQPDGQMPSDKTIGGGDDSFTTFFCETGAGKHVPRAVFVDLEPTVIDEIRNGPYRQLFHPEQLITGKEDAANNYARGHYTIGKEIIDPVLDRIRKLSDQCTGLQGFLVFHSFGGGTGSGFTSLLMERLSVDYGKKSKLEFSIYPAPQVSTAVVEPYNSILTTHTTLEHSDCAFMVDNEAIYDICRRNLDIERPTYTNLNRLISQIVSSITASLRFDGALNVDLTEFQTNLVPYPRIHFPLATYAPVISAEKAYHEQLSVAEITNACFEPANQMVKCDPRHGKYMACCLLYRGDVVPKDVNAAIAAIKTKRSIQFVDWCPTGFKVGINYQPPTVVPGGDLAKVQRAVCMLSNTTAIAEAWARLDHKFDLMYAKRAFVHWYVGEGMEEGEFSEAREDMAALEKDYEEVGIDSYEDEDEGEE
Chain of UniProt Q9H4I3 (Q9H4I3 whole entry, looked up): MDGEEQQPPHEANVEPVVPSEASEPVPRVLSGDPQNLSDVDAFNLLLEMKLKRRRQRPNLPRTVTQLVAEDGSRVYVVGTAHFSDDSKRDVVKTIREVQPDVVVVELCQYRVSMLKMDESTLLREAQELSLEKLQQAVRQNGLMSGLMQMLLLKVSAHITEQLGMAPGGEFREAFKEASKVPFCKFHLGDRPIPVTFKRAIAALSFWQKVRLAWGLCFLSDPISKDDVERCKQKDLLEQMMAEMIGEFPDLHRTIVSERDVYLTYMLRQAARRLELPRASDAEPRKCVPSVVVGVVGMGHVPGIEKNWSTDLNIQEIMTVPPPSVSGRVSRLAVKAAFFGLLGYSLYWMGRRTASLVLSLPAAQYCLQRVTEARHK
Chain of UniProt P61960 (P61960 whole entry, looked up): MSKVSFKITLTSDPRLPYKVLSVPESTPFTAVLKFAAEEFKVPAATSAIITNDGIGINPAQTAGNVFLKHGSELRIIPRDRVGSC

log2 fold change, inactive:
VPS11 (UniProt Q9H270) 0.031
TXNL4B (UniProt Q9NX01) -0.06
USP3 (UniProt Q9Y6I4) -0.069
TRIM4 (UniProt Q9C037) 0.046
VPS53 isoform 4 (UniProt Q5VIR6) 0.03
VPS37A (UniProt Q8NEZ2) 0.014
TUBA4A (UniProt P68366) -0.004
VDAC1 (UniProt P21796) -0.005
UBA52 (UniProt P62987) 0.205
VPS28 (UniProt Q9UK41) -0.074
UNC119B (UniProt A6NIH7) -0.108
TRMT61A (UniProt Q96FX7) 0.114
WNK1 isoform 7 (UniProt Q9H4A3) -0.006
TSPAN13 (UniProt O95857) -0.113
TTI2 (UniProt Q6NXR4) -0.018
TTC33 (UniProt Q6PID6) -0.471
UTP3 (UniProt Q9NQZ2) 0.101
ULBP1 (UniProt Q9BZM6) 0
VPS13B (UniProt Q7Z7G8) -0.008
TMEM70 (UniProt Q9BUB7) -0.053
UBE4B isoform 4 (UniProt O95155) -0.008
VPS72 isoform 2 (UniProt Q15906) -0.042
UBIAD1 (UniProt Q9Y5Z9) 0.023
TRIM44 (UniProt Q96DX7) 0
UGDH (UniProt O60701) -0.097
TRABD (UniProt Q9H4I3) 0.147
WEE1 (UniProt P30291) -0.137
UCHL5 isoform 3 (UniProt Q9Y5K5) 0.047
UFM1 (UniProt P61960) -0.083
TSC2 (UniProt P49815) -0.036
TMEM9B (UniProt Q9NQ34) 0.006
VKORC1 (UniProt Q9BQB6) -0.017
TMEM179B (UniProt Q7Z7N9) -0.021

Compound: CCN(CC)Cc1ccc2cc(COC(=O)Nc3ccc(C(=O)NO)cc3)ccc2c1 [givinostat]
Assay: as above
Procedure, shortened: as §1

log2 fold change, inactive:
VPS11 (UniProt Q9H270) -0.058
TXNL4B (UniProt Q9NX01) 0.014
USP3 (UniProt Q9Y6I4) -0.022
TRIM4 (UniProt Q9C037) -0.086
TMEM128 (UniProt Q5BJH2) 0.249
VPS53 isoform 4 (UniProt Q5VIR6) 0.045
VPS37A (UniProt Q8NEZ2) 0.14
TUBA4A (UniProt P68366) 0.014
VDAC1 (UniProt P21796) -0.001
UBA52 (UniProt P62987) -0.06
VPS28 (UniProt Q9UK41) -0.024
UNC119B (UniProt A6NIH7) 0.12
TRMT61A (UniProt Q96FX7) 0.038
WNK1 isoform 7 (UniProt Q9H4A3) 0.03
TSPAN13 (UniProt O95857) -0.063
TTI2 (UniProt Q6NXR4) 0.135
TTC33 (UniProt Q6PID6) -0.062
UTP3 (UniProt Q9NQZ2) 0.075
ULBP1 (UniProt Q9BZM6) 0.028
VPS13B (UniProt Q7Z7G8) 0.002
TMEM70 (UniProt Q9BUB7) -0.164
UBE4B isoform 4 (UniProt O95155) 0.008
VPS72 isoform 2 (UniProt Q15906) -0.014
UBIAD1 (UniProt Q9Y5Z9) 0.043
TRIM44 (UniProt Q96DX7) -0.026
UGDH (UniProt O60701) 0.031
TRABD (UniProt Q9H4I3) -0.041
WEE1 (UniProt P30291) 0.037
UCHL5 isoform 3 (UniProt Q9Y5K5) 0.056
UFM1 (UniProt P61960) 0.087
TSC2 (UniProt P49815) -0.043
TMEM9B (UniProt Q9NQ34) -0.023
VKORC1 (UniProt Q9BQB6) -0.006
TMEM179B (UniProt Q7Z7N9) -0.118

Compound: CCN(CCCOc1ccc2c(Nc3cc(CC(=O)Nc4cccc(F)c4)[nH]n3)ncnc2c1)CCOP(=O)(O)O [barasertib]
Assay: as above
Procedure, shortened: as §1

log2 fold change, inactive:
VPS11 (UniProt Q9H270) 0.017
TXNL4B (UniProt Q9NX01) 0.306
USP3 (UniProt Q9Y6I4) 0.067
TRIM4 (UniProt Q9C037) 0.011
TMEM128 (UniProt Q5BJH2) -0.004
VPS53 isoform 4 (UniProt Q5VIR6) 0.045
VPS37A (UniProt Q8NEZ2) 0.076
TUBA4A (UniProt P68366) -0.002
VDAC1 (UniProt P21796) -0.017
UBA52 (UniProt P62987) 0.044
VPS28 (UniProt Q9UK41) 0.061
UNC119B (UniProt A6NIH7) -0.029
TRMT61A (UniProt Q96FX7) -0.091
WNK1 isoform 7 (UniProt Q9H4A3) 0.032
TSPAN13 (UniProt O95857) -0.041
TTI2 (UniProt Q6NXR4) -0.028
TTC33 (UniProt Q6PID6) 0.079
UTP3 (UniProt Q9NQZ2) -0.08
UBE3B (UniProt Q7Z3V4) -0.057
VPS13B (UniProt Q7Z7G8) 0.002
TMEM70 (UniProt Q9BUB7) 0.047
UBE4B isoform 4 (UniProt O95155) 0.042
VPS72 isoform 2 (UniProt Q15906) 0.001
UBIAD1 (UniProt Q9Y5Z9) 0.023
TRIM44 (UniProt Q96DX7) -0.035
UGDH (UniProt O60701) 0.079
TRABD (UniProt Q9H4I3) 0.031
UBXN8 (UniProt O00124) -0.218
WEE1 (UniProt P30291) -0.005
UCHL5 isoform 3 (UniProt Q9Y5K5) 0.048
UFM1 (UniProt P61960) -0.014
TSC2 (UniProt P49815) -0.015
TMEM9B (UniProt Q9NQ34) -0.015
VKORC1 (UniProt Q9BQB6) 0.048
TMEM179B (UniProt Q7Z7N9) 0.045
